Screens from PubChem BioAssay.
Rows were chosen to be rich in hits. Some 11% of all compounds tested hit in one or more screens of this group.
hNpr1 antagonist: human Npr1 receptor antagonism; 76,000 tested, 1.6% active; Potency, µM (doses to about 46.3 µM), for inactives: top-dose activity change, negative = inhibition, most hits filed as inhibitors; AID 1347048; P16066; HEK293 hNpr1 GloSensor cGMP, ANP-stimulated luminescence; further: on the % scale 0 is the no-effect control and ±100 the full control effect; nearly all actives have a fitted effect of over 60% in size
Target sequence (P16066 whole entry, looked up): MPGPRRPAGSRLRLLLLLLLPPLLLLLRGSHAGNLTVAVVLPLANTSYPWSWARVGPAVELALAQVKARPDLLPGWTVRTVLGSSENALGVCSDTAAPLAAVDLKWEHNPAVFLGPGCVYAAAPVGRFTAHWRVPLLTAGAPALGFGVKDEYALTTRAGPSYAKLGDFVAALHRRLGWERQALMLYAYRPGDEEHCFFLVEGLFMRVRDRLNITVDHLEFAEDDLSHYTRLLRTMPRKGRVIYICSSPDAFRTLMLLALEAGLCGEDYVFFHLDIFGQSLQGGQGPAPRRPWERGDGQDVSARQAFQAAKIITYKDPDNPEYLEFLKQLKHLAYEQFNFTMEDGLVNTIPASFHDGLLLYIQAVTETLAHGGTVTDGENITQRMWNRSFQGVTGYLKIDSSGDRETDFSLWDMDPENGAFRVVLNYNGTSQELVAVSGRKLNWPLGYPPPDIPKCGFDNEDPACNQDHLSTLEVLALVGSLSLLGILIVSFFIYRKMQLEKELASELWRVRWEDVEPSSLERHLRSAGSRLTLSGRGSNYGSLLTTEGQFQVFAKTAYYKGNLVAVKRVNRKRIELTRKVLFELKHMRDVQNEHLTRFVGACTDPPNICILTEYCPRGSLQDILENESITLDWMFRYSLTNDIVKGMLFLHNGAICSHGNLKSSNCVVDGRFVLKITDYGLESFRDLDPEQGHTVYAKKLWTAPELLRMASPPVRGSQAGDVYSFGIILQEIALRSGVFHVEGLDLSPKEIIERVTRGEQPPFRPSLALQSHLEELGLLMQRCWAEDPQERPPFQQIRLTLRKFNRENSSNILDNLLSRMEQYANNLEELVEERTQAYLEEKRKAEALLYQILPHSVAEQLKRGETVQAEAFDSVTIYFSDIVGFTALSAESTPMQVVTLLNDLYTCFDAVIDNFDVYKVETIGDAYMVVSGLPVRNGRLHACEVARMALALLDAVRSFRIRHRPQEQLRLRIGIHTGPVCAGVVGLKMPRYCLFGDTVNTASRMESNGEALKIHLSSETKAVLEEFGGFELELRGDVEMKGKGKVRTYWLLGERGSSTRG
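Compound pre-incubated 30 min at room temperature on GloSensor-loaded HEK293 cells stably carrying hNpr1 and the pGS-40F cGMP biosensor. Stimulation uses hNppA at 0.1 nM final; luminescence is taken at baseline and 20 min post-agonist.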
FLuc inh: blocks purified firefly luciferase enzyme activity; P08659; purified P. pyralis luciferase, luminescence, biochemical; Potency, µM (highest dose often 115 µM), actives largely listed as inhibitors; 76,000 tested, 2.5% active; AID 1347043; active means well fitted curve in the direction sought with a large enough effect; inconclusive means small, poorly fitted or top-dose-only effect, or another doubt; inactive means no such curve, though single readings can be large; an effect the other way counts as inactive or inconclusive; further: on the % scale 0 is the no-effect control and ±100 the full control effect; nearly all actives have a fitted effect of over 65% in size
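FLuc 10nM, D-luciferin 10uM, ATP 10uM, Mg acetate 10mM, Tris acetate pH 7.5, Tween/BSA; cpd qHTS; enzyme added last; CCD luminescence.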
HEK293 tox: cytotoxic compounds in HEK 293 cells; HEK 293 viability, ATP luminescence (CellTiter-Glo), 48-72 h; Potency, µM (highest dose often 115 µM), inactives show at the top dose activity change, negative = cytotoxicity, usual class: inhibitors; 94,000 tested, 6.6% active; active means well fitted curve in the direction sought with a large enough effect; inconclusive means small, poorly fitted or top-dose-only effect, or another doubt; inactive means no such curve, though single readings can be large; an effect the other way counts as inactive or inconclusive; further: on the % scale 0 is the no-effect control and ±100 the full control effect; nearly all actives have a fitted effect of over 60% in size
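Read-out: CellTiter-Glo ATP luminescence. Cells: HEK 293, 250 cells/well. Exposure: 48 or 72 hr, 37 degree Celsius.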
3T3 cytotox: kills NIH 3T3 cells; NIH 3T3 viability, CellTiter-Glo ATP luminescence, 48-72 h; 94,000 tested, 4.3% active; Potency, µM (titrated, usually from 96.7 µM), for inactives: at the top dose activity change, negative = cytotoxicity, usual class: inhibitors; active means well fitted curve in the direction sought with a large enough effect; inconclusive means small, poorly fitted or top-dose-only effect, or another doubt; inactive means no such curve, though single readings can be large; an effect the other way counts as inactive or inconclusive; further: on the % scale 0 is the no-effect control and ±100 the full control effect; nearly all actives have a fitted effect of over 55% in size
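Cytotoxicity is measured as loss of cellular ATP: NIH 3T3 cells (400/well) are exposed to compound for 48 or 72 hr at 37 °C, then CellTiter-Glo luminescence is imaged after 10 min at room temperature.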
Npr1 antag conf: hNpr1 antagonism, confirmation assay; HEK293 hNpr1 cGMP GloSensor luminescence, ANP-stimulated; Potency, µM (highest dose often 57.6 µM), for the others: at the top dose activity change, negative = inhibition, hits mostly inhibitors; 1,400 tested, 76% active; shares compounds with hNpr1 antagonist; AID 1347044; further: nearly all actives have a fitted effect of over 70% in size
Npr2 selectivity: selectivity test of Npr1 antagonists against human Npr2; shares compounds with hNpr1 antagonist; HEK293 hNpr2 GloSensor cGMP luminescence, CNP-stimulated; 1,400 tested, 67% active; Potency, µM (titrated, usually from 57.6 µM), for inactives: at the highest dose activity change, negative = inhibition, usual class: inhibitors; AID 1347046; further: nearly all actives have a fitted effect of over 70% in size
FLuc counter: counter-screen for Npr1 antagonists: firefly luciferase inhibitors | purified FLuc enzyme, luminescence, Km substrate | shares compounds with hNpr1 antagonist | Potency, µM (top dose mostly 57.6 µM), without a hit: at the top dose activity change, negative = inhibition, hits mostly inhibitors | 1,400 tested, 0.7% active; active means well fitted curve in the direction sought with a large enough effect; inconclusive means small, poorly fitted or top-dose-only effect, or another doubt; inactive means no such curve, though single readings can be large; an effect the other way counts as inactive or inconclusive; further: 0% is about no effect
GloSensor ctrl: control cell line activity, Npr1 antagonist counter-screen. shares compounds with hNpr1 antagonist. HEK293 GloSensor cGMP, SNP-stimulated, luminescence. Potency, µM (doses to about 57.6 µM), without a hit: top-dose activity change, negative = inhibition, usual class: inhibitors. 1,400 tested, 69% active; further: on the % scale 0 is the no-effect control and ±100 the full control effect; nearly all actives have a fitted effect of over 70% in size
An asterisk follows results filed as active; i = inactive; ? = inconclusive; nt = no result shown; ! = not active in a repeat; [ ] = remark or other dose. Unless noted, the call rests on the fitted dose curve. Potency means the concentration at half of the fitted maximal effect.

SMILES	hNpr1 antagonist	FLuc inh	HEK293 tox	3T3 cytotox	Npr1 antag conf	Npr2 selectivity	FLuc counter	GloSensor ctrl
CC(C)c1ccc(N2C(=O)[C@@H]3C[C@@H](NC(=O)C4CCN(c5nccc(C(F)(F)F)n5)CC4)CCN3C2=O)cc1	?	i	?	?	?	?	2%	?
COc1ccc(-c2cnc3n[nH]c(-c4ccc(OC)c(F)c4)c3n2)cn1	1%[70.6 µM]	i	?	?	nt	nt	nt	nt
CC(=O)NCc1nnc2n1C(C(=O)NCCc1ccccc1F)CC2 (centres undefined)	nt	nt	i	5%	nt	nt	nt	nt
O=C(Nc1ccc(Cl)cc1)c1ccc(Cn2ccn3nc4c(c3c2=O)CCCC4)cc1	-3%	i	?	-9%	nt	nt	nt	nt
O=S1(=O)CCC(S(=O)(=O)Nc2ccc(F)cc2)C1 (centres undefined)	3%	i	-1%	i	nt	nt	nt	nt
Cc1nn(Cc2ccccc2)c(C)c1[C@@H]1C=C[C@@H](NC(=O)c2ccc3c(c2)OCO3)C1	32µM*	i	28µM*	?	35µM*	35µM*	-13%[86.2 µM]	35µM*
Cc1nc(N2CCC(NC(=O)c3ccc4ccccc4n3)CC2)cc(C(F)(F)F)n1	10µM*	i	45µM*	?	14µM*	14µM*	1%	12µM*
COc1ccc(-c2noc(CC3CCN(C(=O)c4ccc(OC)cc4OC)CC3)n2)cc1	2.8µM*	i	?	?	3.1µM*	4.8µM*	-2%	3.1µM*
COc1ccc(-n2nc(C3CCN(Cc4cccc5ccccc45)CC3)[nH]c2=O)cc1	11µM*	i	?	?	24µM*	24µM*	0%	27µM*
CCc1ncc(C(=O)N(C)C2CCN(Cc3ccccc3)C2)cn1 (centres undefined)	4%	i	-4%	-16%	nt	nt	nt	nt
CCOc1ccc(NC(=O)c2cc3c(s2)CN(C2CCCC2)C3)cc1	-20%	i	?	?	nt	nt	nt	nt
CCC1Oc2ccc(NC(=O)Cc3ccc(OC)cc3)cc2CN(Cc2ccc(OC)cc2)C1=O (centres undefined)	-12%	i	?	?	nt	nt	nt	nt
O=C(Nc1ccc(F)cc1)c1ccc2c(c1)OCCN(c1ccccc1)C2	32µM*	i	56µM*	?	40µM*	40µM*	-14%[86.2 µM]	40µM*
Cc1nc(-c2ccncc2)ncc1C(C)NC(=O)C1=NN(C)C(=O)CC1 (centres undefined)	0%	i	3%	-10%	nt	nt	nt	nt
OC1CC(c2cc(NCCCn3ccc4ccccc43)ncn2)C1 (centres undefined)	11µM*	i	?	?	19µM*	19µM*	0%	12µM*
COc1ccc(-c2c(C(=O)N3CCOCC3)nc3sccn23)cc1	nt	nt	-5%[172 µM]	-13%[138 µM]	nt	nt	nt	nt
O=C(CC(c1ccc(F)cc1)c1cn(Cc2ccccc2)c2ccc([N+](=O)[O-])cc12)N1CCOCC1 (centres undefined)	10µM*	i	?	?	24µM*	24µM*	0%	19µM*
CN(C)[S+](=O)([O-])c1ccc2c(c1)OCCN(Cc1cc(F)ccc1F)C2	-4%[70.6 µM]	i	?	?	nt	nt	nt	nt
CC(C)N1C[C@H](O)C[C@H]1c1nnc2n1CCN(C(=O)CCc1ccccc1)CC2	-1%	i	-3%	-11%	nt	nt	nt	nt
O=C(Cn1ccn2nc3c(c2c1=O)CCCC3)NCc1ccccc1	2%	i	-15%	-7%	nt	nt	nt	nt
O=C(Nc1ccc(F)cc1)c1c[nH]c2cccnc12	nt	nt	?	?	?	?	4.4µM*	22µM*
O=C(Cc1ccc(F)cc1)N1CCN(C(=O)c2nnn3c2COC(c2ccc(Cl)cc2)C3)CC1 (centres undefined)	13µM*	i	?	-25%	24µM*	?	-1%	22µM*
COc1cccc(-c2noc(CC3CCN(C(=O)CCCc4ccccc4)CC3)n2)c1	?	i	?	?	?	?	0%	31µM*
CN(C)[S+](=O)([O-])c1ccc2c(c1)OCCN(Cc1ccccc1F)C2	-10%[70.6 µM]	i	?	?	nt	nt	nt	nt
CC(=O)N1CCC(Cc2ccc(C(=O)NC3CCN(Cc4ccccc4)CC3)cc2)CC1	11µM*	i	?	?	24µM*	?	1%	24µM*
SMILES	hNpr1 antagonist	FLuc inh	HEK293 tox	3T3 cytotox	Npr1 antag conf	Npr2 selectivity	FLuc counter	GloSensor ctrl
Cc1nc(N2CCC(C(=O)NC3CCCCCCC3)CC2)cc(C(F)(F)F)n1	10µM*	?	?	-37%	7.7µM*	14µM*	1%	7.7µM*
Cc1ccccc1OCC(=O)NC1CCN(c2cc(-c3ccccc3)[nH]n2)CC1	11µM*	i	25µM*	?	15µM*	22µM*	-2%	11µM*
CCN1c2cc(C(=O)Nc3cc(F)cc(F)c3)ccc2C(=O)N2CCCCCC21 (centres undefined)	0%	i	?	?	nt	nt	nt	nt
COCCN1CCCC2(CCN(c3nc(C)nc4sccc34)C2)C1=O (centres undefined)	?	i	-34%	?	24µM*	?	-1%	24µM*
COCCN1CC(CO)C2(CCN(C(=O)Cc3ccccc3C)CC2)C1 (centres undefined)	-13%	i	?	-14%	nt	nt	nt	nt
O=C(c1ccc2nc[nH]c2c1)N1CCC(CO)(CCCc2ccccc2)CC1	11µM*	i	25µM*	-23%	24µM*	24µM*	6%	22µM*
CN1C(=O)CCCCC1C(=O)NCCc1c[nH]c2ccccc12 (centres undefined)	-3%	i	-13%	-4%	nt	nt	nt	nt
O=C(NCc1ccccc1)c1ccc2c(c1)OCCN(c1ccccc1)C2	?	i	?	?	?	?	-1%[86.2 µM]	?
COc1ccc(N2CC(C(=O)N3CCC(C(=O)NCc4ccc(C(F)(F)F)cc4)C3)NC2=O)cc1 (centres undefined)	0%	i	-5%	-18%	nt	nt	nt	nt
